This passage reports growth results from PubChem BioAssay (NCI).

The structures appear in SMILES notation. This is part of a sample that, as a whole, favours compounds with a hit. Of some 83,000 tested, about 20% had one in any assay.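 Results are percent growth after 48 hours of single-concentration exposure. 100 means growth as in untreated cells, lower positive values show inhibition; negative values down to -100 show cell death.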 Unmarked numbers belong to inactive results. Active and inactive are the calls of the source. Rule for the calls: active = growth percent below 10; inactive = the rest.

The experiment relates to HL-60(TB) leukemia. Nature of the experiment: NCI-60 one-dose screen, 48 h (100 = growth as untreated, 0 = no growth, -100 = all killed). The following applies: 10 µM unless noted.
Regarding `COc1ccc(NC(=O)Cn2c(/C=C/c3ccc([N+](=O)[O-])cc3)nc3ccccc3c2=O)cc1`, the growth was 112%.

Consider `CC(C)c1sc(NC(=O)c2cc(NC(=O)c3cc(NC(=O)c4nccn4C)cn3C)cn2C)nc1C(=O)NCCCN(C)C`, for which the growth is 47.1%.

For the compound `CN(C)CCCNC(=O)c1cc(NC(=O)c2cc(NC(=O)c3ccc(C#Cc4ccccc4)cc3)cn2C)cn1C`, the growth was -69.6% (active).

Consider `CCCSc1nnc(-c2sc3nc4ccccc4n3c2C)o1`, for which the growth is 94%.

Consider `COc1ccc(-c2nc3ccc(-c4nnc(SCc5ccccc5)o4)cc3[nH]2)cc1`, for which the growth was 16.3%.

With `COc1ccc(N(C)c2cc(C#N)nc3ccccc23)cc1N`, the growth was -10% (active).

For `Clc1ccc(-c2nc3c4c(-c5ccccc5)c(-c5ccccc5)n(Cc5ccccc5)c4ncn3n2)cc1`, the growth is -27.7% (active).

Consider `N#Cc1c(-c2cccc(Cl)c2Cl)cc(-c2c[nH]c3ccccc23)[nH]c1=O`, for which the growth is 62.1%.

`COc1cccc(-c2ccc(/C=N/NC(=O)c3[nH]c4ccc(Br)cc4c3-c3ccccc3)s2)c1`: the growth is -28.2% (active).

`O=C(/C=C/c1ccc(-c2ccccc2)cc1)c1nc2ccccc2n1Cc1ccc(F)cc1`: the growth is 21.1%.

`COc1ccc(N=Nc2c(N)nn3c(-c4cc5cc(Br)ccc5oc4=O)ccnc23)cc1`: the growth is 102%.

Consider `CC[C@@]12CC(C(=O)OC)=C3Nc4cc5c(cc4[C@@]34CCN(C[C@H]3O[C@H]31)[C@@H]24)[C@@H]1[C@H](O5)[C@@H](O)[C@@]2(CC)CC(C(=O)OC)=C3Nc4cc(O)ccc4[C@@]34CCN1[C@@H]24`, for which the growth was -39.1% (active).

Take `O=[N+]([O-])c1cccc(-c2nnc3c(/C=C/c4ccc(F)cc4)nc4ccccc4n23)c1`: the growth is 92.7%.

With `O=C1Nc2ccc(Cl)cc2/C1=C/c1ccc(OCc2ccccn2)cc1`, the growth was 85%.

On to `O=C(Nc1ccc(OCC(=O)c2ccc(Cl)cc2)cc1)Nc1ccc(Cl)c(C(F)(F)F)c1`, for which the growth is 12.5%.

As for `C[C@H](NC(=O)c1ccc2c(-c3ccc(C(F)(F)F)cc3)cccc2c1)c1ccccn1`, the growth was 23%.

As for `CCCCSc1nc(Nc2ccc(/C(C)=N/NC(N)=S)cc2)c(C#N)c(-c2ccccc2)n1`, the growth is 79.3%.

For the compound `COc1cc(-c2cc(-c3cccc(OCC(=O)O)c3)[nH]c(=O)c2C#N)cc(OC)c1OC`, the growth was 80.6%.

`COc1ccc(-c2ccnc(SCc3cc4ccccc4[nH]c3=O)n2)cc1`: the growth is 34.1%.

Consider `COc1ccc([C@H]2C(C(=O)c3ccc(Cl)cc3)C3(N[C@@H]2c2ccccc2)C(=O)Nc2ccc(Br)cc23)cc1` (stereo not given in full), for which the growth is 15.3%.

With `COc1cc(NC(=O)CSc2nnc(-c3ccc(-c4nc5ccc(Cl)cc5[nH]4)cc3)o2)cc(OC)c1OC`, the growth is 8.77% (active).

For the compound `Cc1nn(-c2ccccc2)c2nc(C)n(C(=O)N/N=C/c3ccccc3)c(=O)c12`, the growth was 104%.

As for `CN(C)CCn1c2ccccc2c2nc3cc(C(F)(F)F)ccc3nc21`, the growth was 24.7%.

On to `Cc1cc(Cl)ccc1NC(=O)Nc1ccc(-c2ccc3c(c2)NC(=O)/C3=C\c2ccc[nH]2)cc1`, for which the growth was 78.9%.

Regarding `COc1ccc(C2CC(c3ccc(S(=O)(=O)NCCNc4nc(Nc5ccc(F)cc5)nc(N(C)C)n4)cc3)=Nc3c(N)nc(N)nc3N2)cc1` (stereo not given), the growth was 52.5%.

As for `COc1ccc2[nH]cc(-c3cc(N)n4nc(-c5cn(C)c6ccccc56)cc4n3)c2c1`, the growth is -40.7% (active).

Take `CSc1ccc(NC(=O)c2ccc3nnn(/C(C#N)=C/c4ccccn4)c3c2)cc1`: the growth is 2.93% (active).

In the case of `CN(C)C(=O)c1cc(-c2ccc3ncnc(N4CCc5cc(F)c(Cl)cc54)c3c2)cnc1N`, the growth is -73.8% (active).

On to `C=C1CCC2C3(C)COC(c4ccccc4F)OC3CCC2(C)C1C/C=C1/C(=O)OCC1O` (stereo not given), for which the growth was -0.649% (active).

As for `O=C(Nc1ccc(S(=O)(=O)N2CCCCC2)cc1)C(Cl)Cl`, the growth was 120%.

As for `COc1cc2c(c(OC)c1OC)C(=O)CC(c1cccc(NC(=O)c3cc(NC(=O)[C@@H](N)CO)ccc3C)c1)O2` (stereo not given in full), the growth was 101%.

On to `CC(C)c1ccc(C(=O)Nc2sc3c(c2C(N)=O)CCC(=O)C3=O)cc1`, for which the growth was 96.9%.

As to `COc1ccc(Cc2nn(CC(=O)N/N=C/c3ccc([N+](=O)[O-])cc3)c(=O)c3c(C)noc23)cc1`, the growth is 109%.

Consider `O=C(CSc1nnc(-c2ccc(-c3nc4ccccc4[nH]3)cc2)o1)Nc1ccccc1`, for which the growth is 53.5%.

As for `COc1cc2c(c(OC)c1OC)C(=O)CC(c1cccc(NC(=O)c3cc(NC(=O)[C@H](CO)NC(=O)OC(C)(C)C)ccc3Cl)c1)O2` (stereo not given in full), the growth was 36.6%.

Regarding `CN(C)CCOc1ccc(C(=O)C2[C@H](c3ccc(Cl)cc3)[C@@H](c3ccccc3)NC23C(=O)Nc2ccc(Cl)cc23)cc1` (stereo not given in full), the growth is -75.6% (active).

As for `S=C(Nc1ccccc1)Nc1ccc(OCc2nc3ccc(Cl)cc3[nH]2)cc1`, the growth was 85.2%.

Take `COc1ccc2[nH]cc(-c3nc(N)nnc3-c3cn(C)c4ncc(Br)cc34)c2c1`: the growth was -44.9% (active).

Consider `COc1ccc(-c2cc(C(=O)N=Nc3c(O)[nH]c4ccc(F)cc34)c3ccccc3n2)cc1`, for which the growth is 51.6%.

With `Brc1ccc(/C=C/c2n(Cc3ccc4ccccc4c3)c3ccccc3[n+]2Cc2ccc3ccccc3c2)cc1`, the growth was -48.7% (active).
